The text below walks through data of PubChem BioAssay.

In general, inhibition refers to the relative decrease from the control value, in per cent.

A short description of test [1]: yeast TOR pathway RPL19A-GFP modulators, primary screen, cell-based, S. cerevisiae, multiplex flow cytometry (AID 1862; in the data active = percent of DMSO control GFP below about 86%;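 note: lower values mimic rapamycin by blocking the RPL19A rise seen in DMSO cells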). Conditions: S. cerevisiae RPL19A-GFP strain, flow cytometry fluorescence, 3 h; at 10 µM; stronger effect = lower value.
Test [2] is described as follows: modulators of MEP2-GFP levels in yeast, primary screen, S. cerevisiae, multiplex flow cytometry (AID 1867;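 active = GFP response, as percent of the DMSO control, above the screen-wide mean plus 3 SD, about 139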;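 note: median GFP channel fluorescence of barcode-gated MEP2-GFP cells measured by flow cytometry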). Conditions: S. cerevisiae MEP2-GFP strain, 3 h, at 10 µM, stronger effect = higher value, 100% means same as DMSO wells.
The nature of test [3]: modulators of CIT2-GFP expression in yeast, primary screen, S. cerevisiae, GFP fusion, multiplex flow cytometry (AID 1870;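 active = percent response above a set limit, the screen-wide mean plus 3 SD, cut at about 130% in these data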;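 note: barcoded CIT2-GFP strain pooled with four other GFP strains with rapamycin as positive control; median GFP fluorescence per well over plate mean of DMSO wells so 100% = DMSO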). Conditions: 3 h, at 10 µM, stronger effect = higher value. For orientation: A flow cytometer gives signals particle by particle.
Test [4] is described as follows: modulators of LAP4-GFP expression in yeast, primary screen, S. cerevisiae, multiplex flow cytometry (AID 1873;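 active = GFP signal, as percent of the solvent control, above the screen mean plus 3 SD, about 149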). Conditions: 3 h, at 10 µM, stronger effect = higher value.
Test [5] in a line: modulators of AGP1-GFP expression in yeast TOR pathway, primary screen, cell-based, multiplex flow cytometry, S. cerevisiae (AID 1887;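 active = GFP signal above the screen-wide mean plus 3 SD, that is over about 124.5% of the solvent control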;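 note: AGP1-GFP fusion strain of S. cerevisiae within a five-strain barcoded multiplex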). Conditions: 3 h, at 10 µM, stronger effect = higher value.
A short description of test [6]: inhibitors of CD8+ T cell-vesicle binding, pilot screen, LFA-1/ICAM-1 modulator project, MLPCN validation set, flow cytometry (AID 2523;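 active = response below a set limit, under 55% cells CD8-positive and vesicle-bound, and CD8 cells' 90th-percentile brightness under 279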;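 for vesicle binding response: mean PE anti-B7-1 fluorescence of CD8+ cells relative to row control; 100% = QL9-loaded vesicles with DMSO vehicle in the same plate row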). Conditions: 2C mouse CD8+ T cells, at 7 µM, stronger effect = lower value; double positive events: measured here: CD8+/vesicle+ event percentage.
In test [7] the target is Integrin beta-1 (Homo sapiens) + Integrin alpha-4 (Homo sapiens) (UniProt P13612+P05556). Description: inhibition of HUTS-21 binding to VLA-4, pilot screen, VLA-4 allosteric modulator project, U937 cells, HUTS-21 mAb, flow cytometry, validation set (AID 2674;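 active = inhibition above 50%, about 3 SD of the validation set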;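 note: antibody binding induced by the VLA-4 ligand LDV present at three times its Kd; 0% = LDV ligand with antibody and no compound and 100% = antibody without LDV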). Conditions: HUTS-21 LIBS mAb binding, at 6.7 µM, stronger effect = higher value, binding induced by LDV ligand.
Integrin beta-1 (Homo sapiens) + Integrin alpha-4 (Homo sapiens), sequence (P05556 whole entry, looked up): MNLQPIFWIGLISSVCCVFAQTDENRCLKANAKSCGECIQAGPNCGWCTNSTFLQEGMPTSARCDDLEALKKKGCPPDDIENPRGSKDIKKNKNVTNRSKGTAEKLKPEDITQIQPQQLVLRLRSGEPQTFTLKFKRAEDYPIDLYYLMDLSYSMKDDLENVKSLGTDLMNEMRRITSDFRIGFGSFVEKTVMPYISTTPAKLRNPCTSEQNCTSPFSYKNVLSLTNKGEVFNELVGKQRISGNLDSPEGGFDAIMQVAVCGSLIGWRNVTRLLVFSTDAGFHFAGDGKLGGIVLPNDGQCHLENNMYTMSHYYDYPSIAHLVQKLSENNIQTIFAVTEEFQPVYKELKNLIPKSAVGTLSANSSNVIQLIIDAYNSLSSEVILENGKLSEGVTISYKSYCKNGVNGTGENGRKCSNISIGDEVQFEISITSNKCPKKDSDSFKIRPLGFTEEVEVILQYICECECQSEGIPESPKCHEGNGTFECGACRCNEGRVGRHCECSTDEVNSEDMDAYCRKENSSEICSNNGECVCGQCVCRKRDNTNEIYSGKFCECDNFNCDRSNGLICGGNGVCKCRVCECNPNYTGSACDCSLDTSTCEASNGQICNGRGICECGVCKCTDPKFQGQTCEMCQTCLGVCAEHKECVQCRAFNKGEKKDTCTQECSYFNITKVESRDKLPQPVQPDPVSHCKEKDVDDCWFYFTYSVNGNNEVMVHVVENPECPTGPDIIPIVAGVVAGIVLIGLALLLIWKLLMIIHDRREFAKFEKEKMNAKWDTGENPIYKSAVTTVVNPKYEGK
Integrin beta-1 (Homo sapiens) + Integrin alpha-4 (Homo sapiens), sequence (P13612 whole entry, looked up): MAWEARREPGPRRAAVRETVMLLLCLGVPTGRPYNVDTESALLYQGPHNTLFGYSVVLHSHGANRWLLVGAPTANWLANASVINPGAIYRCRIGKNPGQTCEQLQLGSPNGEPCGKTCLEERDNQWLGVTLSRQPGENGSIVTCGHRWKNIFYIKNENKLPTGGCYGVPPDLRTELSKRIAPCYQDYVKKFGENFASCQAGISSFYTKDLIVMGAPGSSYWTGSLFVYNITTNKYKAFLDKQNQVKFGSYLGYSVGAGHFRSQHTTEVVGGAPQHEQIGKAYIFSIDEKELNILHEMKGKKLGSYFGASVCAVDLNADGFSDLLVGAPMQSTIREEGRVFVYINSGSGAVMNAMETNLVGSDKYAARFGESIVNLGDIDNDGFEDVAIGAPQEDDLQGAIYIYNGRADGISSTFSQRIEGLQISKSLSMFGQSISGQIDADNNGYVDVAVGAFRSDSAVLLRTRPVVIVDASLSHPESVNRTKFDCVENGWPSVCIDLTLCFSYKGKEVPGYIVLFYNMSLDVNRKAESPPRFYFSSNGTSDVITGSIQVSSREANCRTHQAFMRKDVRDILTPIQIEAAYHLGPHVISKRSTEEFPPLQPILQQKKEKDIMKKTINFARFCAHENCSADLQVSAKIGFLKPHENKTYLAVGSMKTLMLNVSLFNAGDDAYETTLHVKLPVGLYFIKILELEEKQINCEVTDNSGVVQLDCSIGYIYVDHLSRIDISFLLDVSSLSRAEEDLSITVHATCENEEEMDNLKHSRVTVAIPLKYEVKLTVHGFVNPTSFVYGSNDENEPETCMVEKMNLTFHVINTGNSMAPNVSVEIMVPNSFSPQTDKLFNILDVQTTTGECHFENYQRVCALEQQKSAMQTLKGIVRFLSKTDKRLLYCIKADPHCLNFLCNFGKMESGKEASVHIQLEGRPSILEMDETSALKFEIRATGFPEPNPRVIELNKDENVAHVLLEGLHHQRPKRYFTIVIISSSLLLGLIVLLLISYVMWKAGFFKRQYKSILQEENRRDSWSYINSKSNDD
Test [8] can be described thus: superoxide lowering in aged yeast cells, pilot screen, validation compound set (AID 2706;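 active = superoxide response below 65% of plate, a cut near 3 SD across the whole screen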;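 note: yeast exposed to compound for one week at 30 degrees C before staining; 100% = mean of all compound wells on the same plate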). Conditions: S. cerevisiae aging, superoxide DHE fluorescence; at 10 µM; stronger effect = lower value.
Test [9] has as its target Beta-adrenergic receptor kinase 1 (Homo sapiens) (UniProt P25098). Description: GRK2 binders displacing RNA aptamer, biochemical, validation, human GRK2, bead flow cytometry (AID 488806;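 active = aptamer binding inhibition above 30%, about 3 SD of noise from non-fluorescent compounds; inactive = inhibition at or below 30%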). Conditions: bead-bound GRK2, FAM-aptamer displacement, at 10 µM, stronger effect = higher value.
Test [10] addresses Beta-2 adrenergic receptor (Homo sapiens) (UniProt P07550). Description: beta2AR agonists driving receptor internalization, pilot screen, cell-based, FAP fluorogen, flow cytometry, validation set (AID 504459;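 active = percent response above 42, roughly 3 SD of non-fluorescent test compounds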;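 note: agonist-driven loss of surface beta2AR via internalization measured by FAP dye flow cytometry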). Conditions: Am2.2-beta2AR cells, FAP surface receptor flow cytometry; at 10 µM; stronger effect = higher value.
Test [11] concerns the target AP-2 complex subunit beta (Homo sapiens) (UniProt P63010). Description: inhibitors of arrestin peptide binding to AP2, pilot screen, biochemical, validation set, GST-AP2 beads, flow cytometry (AID 504541;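 active = inhibition above 54%, about 3 SD of non-fluorescent compounds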;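 note: AP2 carries R879A mutation and is captured from E. coli lysate; bead-bound FITC arrestin peptide fluorescence measuring arrestin peptide binding to AP2; 0% = DMSO wells and 100% = excess unlabeled arrestin peptide control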). Conditions: FITC arrestin peptide, at 10 µM, stronger effect = higher value, AP2 beta2 appendage fragment, R879A mutant.
Test [12] in a line: yeast V-ATPase proton transport modulators, S. cerevisiae, pHLuorin, HTS validation (AID 504600; in the data active = response above about 15%;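 note: plate controls were DMSO for no effect and reference compound for full effect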). Conditions: S. cerevisiae pHLuorin cytosolic pH, at 10 µM, stronger effect = higher value.
For test [13], the system named is anti-desmoglein-3 scFv antibody binding to human DSG3. Put plainly: inhibitors of anti-DSG3 scFv binding to DSG3, pilot screen, biochemical, validation compound set, bead-based, flow cytometry (AID 588368;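 active = binding below the plate cutoff, the plate median minus 3 SD, with a reading above zero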;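 note: signal is the median channel fluorescence of bead-bound GFP antibody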). Conditions: Protein G beads, DSG3-Fc, scFv-GFP binding, at 10 µM, stronger effect = lower value.
A short description of test [14]: inhibitors of fungal efflux pumps CDR1, CDR2, MDR1, pilot screen, validation compound set, multiplex, phenotypic (AID 588506;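 active = efflux inhibition above 0.42, the validation set average plus 4 SD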;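 note: Nile Red retained in cells so higher fluorescence means more efflux inhibition; 0 = negative control wells and 1 = enniatin B 25 µM full block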). Conditions: S. cerevisiae pump-expressing triplex, Nile Red efflux flow cytometry; at 10 µM; stronger effect = higher value; the pumps come from Candida albicans.
Test [15] addresses ATP-binding cassette sub-family B member 6 (Homo sapiens) (UniProt Q9NP58). Put plainly: ABCB6 transporter inhibitors, pilot screen, K562-ABCB6 cells, flow cytometry, validation set (AID 588550).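 Note: 0% = DMSO wells and 100% = benzethonium chloride 70 µM positive control.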 Conditions: K562-ABCB6 porphyrin accumulation, 1 h, at 10 µM, stronger effect = higher value.
Test [16] can be described thus: promoters of myeloid differentiation in arrested cells, primary screen, cell-based, GFP/MAC1 double positive, flow cytometry, validation set (AID 588685;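 active = differentiation response of at least 50%, scaled between solvent and reference control, from cells with both markers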;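 note: compound exposure lasts four days before antibody staining and flow analysis; 0% = DMSO wells and 100% = 5 µM fulvestrant positive control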). Conditions: ER-HoxA9 marrow cells, stronger effect = higher value, normalized: vehicle 0, fulvestrant 100.

Inconclusive results are not listed. Active and inactive are the calls of the source.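 Rule for the calls, unless noted: active = inhibition above the screen-wide mean plus 3 SD, about 51%; inactive = the rest.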

AP-2 complex subunit beta (Homo sapiens), sequence (P63010 whole entry, looked up, the tested form may be a part, one chain of several): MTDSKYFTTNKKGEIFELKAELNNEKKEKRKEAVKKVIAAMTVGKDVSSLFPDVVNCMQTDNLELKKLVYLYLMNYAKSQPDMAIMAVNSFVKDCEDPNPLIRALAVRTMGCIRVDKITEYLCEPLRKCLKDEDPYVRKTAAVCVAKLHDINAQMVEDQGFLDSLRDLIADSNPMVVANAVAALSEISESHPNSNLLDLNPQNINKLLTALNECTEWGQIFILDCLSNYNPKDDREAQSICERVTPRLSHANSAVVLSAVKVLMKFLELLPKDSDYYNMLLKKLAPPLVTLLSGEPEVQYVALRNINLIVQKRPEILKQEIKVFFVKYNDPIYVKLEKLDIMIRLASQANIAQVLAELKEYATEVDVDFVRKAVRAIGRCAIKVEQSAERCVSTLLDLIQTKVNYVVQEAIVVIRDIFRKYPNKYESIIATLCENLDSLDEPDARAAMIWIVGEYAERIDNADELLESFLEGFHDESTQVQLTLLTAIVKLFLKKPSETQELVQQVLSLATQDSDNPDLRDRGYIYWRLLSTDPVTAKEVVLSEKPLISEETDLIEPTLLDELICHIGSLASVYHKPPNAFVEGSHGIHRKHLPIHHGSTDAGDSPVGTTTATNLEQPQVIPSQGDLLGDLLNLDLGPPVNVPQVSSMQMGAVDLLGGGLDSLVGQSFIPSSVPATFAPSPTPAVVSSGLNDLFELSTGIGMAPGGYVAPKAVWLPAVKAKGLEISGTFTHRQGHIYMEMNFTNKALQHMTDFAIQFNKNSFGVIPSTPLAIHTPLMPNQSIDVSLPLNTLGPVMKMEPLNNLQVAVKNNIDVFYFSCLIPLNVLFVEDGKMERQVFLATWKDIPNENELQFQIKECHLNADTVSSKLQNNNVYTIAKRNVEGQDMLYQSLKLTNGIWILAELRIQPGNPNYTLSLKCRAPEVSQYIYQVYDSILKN
Beta-adrenergic receptor kinase 1 (Homo sapiens), sequence (P25098 whole entry, looked up): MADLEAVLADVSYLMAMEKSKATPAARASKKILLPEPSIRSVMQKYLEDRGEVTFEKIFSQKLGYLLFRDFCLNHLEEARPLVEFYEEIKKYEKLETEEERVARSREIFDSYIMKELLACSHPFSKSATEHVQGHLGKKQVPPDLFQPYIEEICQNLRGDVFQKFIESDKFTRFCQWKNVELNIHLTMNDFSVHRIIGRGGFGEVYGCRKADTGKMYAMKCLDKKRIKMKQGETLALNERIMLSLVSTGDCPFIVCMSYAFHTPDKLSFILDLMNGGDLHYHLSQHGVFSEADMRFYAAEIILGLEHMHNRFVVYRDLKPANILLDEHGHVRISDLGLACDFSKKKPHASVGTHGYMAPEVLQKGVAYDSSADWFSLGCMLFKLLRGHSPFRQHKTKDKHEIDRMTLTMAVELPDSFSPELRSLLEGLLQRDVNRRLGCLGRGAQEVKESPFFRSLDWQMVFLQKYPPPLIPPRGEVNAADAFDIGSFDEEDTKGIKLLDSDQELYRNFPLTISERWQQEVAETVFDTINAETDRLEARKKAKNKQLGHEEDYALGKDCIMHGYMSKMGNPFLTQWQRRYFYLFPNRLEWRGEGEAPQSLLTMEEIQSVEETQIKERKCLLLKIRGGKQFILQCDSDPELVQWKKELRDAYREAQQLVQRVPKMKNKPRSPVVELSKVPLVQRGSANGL
Beta-2 adrenergic receptor (Homo sapiens), sequence (P07550 whole entry, looked up): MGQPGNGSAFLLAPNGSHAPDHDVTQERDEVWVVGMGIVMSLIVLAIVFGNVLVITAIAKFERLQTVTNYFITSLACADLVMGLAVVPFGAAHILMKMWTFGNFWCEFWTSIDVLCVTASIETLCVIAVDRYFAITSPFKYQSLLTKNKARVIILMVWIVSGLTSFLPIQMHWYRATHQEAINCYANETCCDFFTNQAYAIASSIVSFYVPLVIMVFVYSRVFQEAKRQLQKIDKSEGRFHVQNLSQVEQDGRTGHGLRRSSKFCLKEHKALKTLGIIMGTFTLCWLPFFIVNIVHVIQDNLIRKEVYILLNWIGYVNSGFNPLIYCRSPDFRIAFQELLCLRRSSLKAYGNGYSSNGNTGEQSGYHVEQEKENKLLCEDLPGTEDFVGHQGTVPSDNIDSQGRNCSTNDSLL
ATP-binding cassette sub-family B member 6 (Homo sapiens), sequence (Q9NP58 whole entry, looked up): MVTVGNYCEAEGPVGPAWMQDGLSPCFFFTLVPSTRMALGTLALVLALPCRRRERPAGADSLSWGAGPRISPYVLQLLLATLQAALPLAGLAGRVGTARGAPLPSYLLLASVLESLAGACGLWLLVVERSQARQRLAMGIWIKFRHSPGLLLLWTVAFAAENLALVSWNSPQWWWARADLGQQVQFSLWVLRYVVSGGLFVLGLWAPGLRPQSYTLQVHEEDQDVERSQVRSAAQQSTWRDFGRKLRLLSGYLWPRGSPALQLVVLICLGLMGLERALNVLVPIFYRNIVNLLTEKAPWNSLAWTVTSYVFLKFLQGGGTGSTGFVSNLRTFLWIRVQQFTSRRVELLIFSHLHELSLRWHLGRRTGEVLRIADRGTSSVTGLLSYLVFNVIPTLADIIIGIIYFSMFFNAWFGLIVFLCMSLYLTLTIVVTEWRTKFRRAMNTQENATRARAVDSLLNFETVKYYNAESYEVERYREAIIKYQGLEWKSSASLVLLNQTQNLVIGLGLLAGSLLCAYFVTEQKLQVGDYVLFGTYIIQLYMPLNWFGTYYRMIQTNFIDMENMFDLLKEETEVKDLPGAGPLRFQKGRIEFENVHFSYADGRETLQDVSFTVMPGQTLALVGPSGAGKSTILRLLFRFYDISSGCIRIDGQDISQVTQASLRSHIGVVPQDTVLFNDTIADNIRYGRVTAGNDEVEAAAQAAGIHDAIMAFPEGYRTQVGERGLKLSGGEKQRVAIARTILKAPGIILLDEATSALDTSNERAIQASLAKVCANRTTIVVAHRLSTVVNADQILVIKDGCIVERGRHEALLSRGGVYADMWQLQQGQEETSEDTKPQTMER

For the molecule `COC(=O)c1ccc(OCCCCN2CC(C)OC(C)C2)cc1` (stereo not given), in test [1], the percent of DMSO control GFP was 104% (inactive). Further, the GFP response vs DMSO in test [2] is 99.7% (inactive); in test [4], 95.9% (inactive). Moreover, in test [3], the percent response of DMSO control is 105% (inactive). Also, the GFP response, % of DMSO in test [5] was 102% (inactive). Also, the double positive events in test [6] worked out at 63.1%. For the same molecule, the vesicle binding response in [6] was 228% (inactive). Besides, the inhibition was -3.77% (inactive) in [7], -5.73% (inactive) in [11] and 5% (inactive) in test [15]. Further, in test [8], the superoxide response (% of plate) is 106% (inactive). In test [9], the aptamer binding inhibition is 0% (inactive). The values for the response in [10] and in test [12] were 2.87% (inactive) and 2.09% (inactive), respectively. For the same molecule, the binding (% of control) in [13] is 98.3% (inactive). In addition, the efflux inhibition (fraction of control) in test [14] is 0.39 (inactive). In addition, the differentiation response in [16] was -11.9% (inactive).

`COc1ccc(-c2csc(-c3cccnc3)n2)cc1C`: the percent of DMSO control GFP in test [1] is 98.2% (inactive). Also, the GFP response vs DMSO in test [2] was 111% (inactive); in test [4] it was 95.7% (inactive). In test [3], the percent response of DMSO control is 91% (inactive). In addition, the GFP response, % of DMSO in test [5] is 84.4% (inactive). In test [6], this molecule returned a double positive events of 59.8%. Moreover, the vesicle binding response in [6] was 170% (inactive). Besides, the figures for the inhibition in [7], in test [11] and in [15] were 0.94% (inactive), 7.91% (inactive) and 3% (inactive), respectively. Further, in test [8], the superoxide response (% of plate) is 102% (inactive). The aptamer binding inhibition in test [9] is 4% (inactive). Further, the response in test [10] was 3.47% (inactive); in test [12], -1.19% (inactive). Further, in [13], the binding (% of control) is 102% (inactive). In addition, the efflux inhibition (fraction of control) in test [14] was 0.12 (inactive). In addition, in test [16], the differentiation response was 4% (inactive).

Turning to `CC(=O)NC(NC(=S)N1CCCCCC1)C(Cl)(Cl)Cl` (stereo not given), the percent of DMSO control GFP in test [1] is 102% (inactive). In addition, the GFP response vs DMSO was 104% (inactive) in [2] and 95.3% (inactive) in [4]. The percent response of DMSO control in [3] was 98.9% (inactive). Also, in test [5], the GFP response, % of DMSO is 99.5% (inactive). The molecule also registered a double positive events in test [6] of 64.5%. In addition, the vesicle binding response in test [6] was 126% (inactive). In addition, the inhibition in test [7] is -20.2% (inactive); in test [11], -7.04% (inactive); in [15], -1% (inactive). Besides, in [8], the superoxide response (% of plate) is 104% (inactive). Also, the aptamer binding inhibition in [9] was 0% (inactive). For the same molecule, the values for the response in test [10] and in [12] were 2.95% (inactive) and 0.33% (inactive), respectively. Further, the binding (% of control) in [13] was 94.8% (inactive). Moreover, the efflux inhibition (fraction of control) in [14] is 0.05 (inactive). Moreover, the differentiation response in test [16] was 6.11% (inactive).

As to `O=C(CN1CC[n+]2c(-c3cccs3)csc21)c1ccc(Br)cc1`, in [1], the percent of DMSO control GFP was 103% (inactive). Further, the GFP response vs DMSO was 104% (inactive) in [2] and 103% (inactive) in test [4]. Also, the percent response of DMSO control in [3] was 108% (inactive). For the same molecule, the GFP response, % of DMSO in test [5] is 107% (inactive). Further, the double positive events in [6] was 64%. Further, the vesicle binding response in [6] is 142% (inactive). For the same molecule, the inhibition in [7] was 1.59% (inactive); in test [11], 14.7% (inactive); in [15], -9% (inactive). In [8], the superoxide response (% of plate) is 96.7% (inactive). Moreover, the aptamer binding inhibition in test [9] was 0% (inactive). The response is 10.7% (inactive) in test [10] and 1.44% (inactive) in [12]. The binding (% of control) in test [13] is 99% (inactive). Moreover, the efflux inhibition (fraction of control) in [14] was -0.085 (inactive). Also, in test [16], the differentiation response was -7.5% (inactive).

For the molecule `COc1ccccc1C(=O)Oc1ccc2c(c1)O/C(=C\c1ccncc1)C2=O`, the percent of DMSO control GFP in [1] is 94.7% (inactive). In addition, the GFP response vs DMSO in test [2] is 105% (inactive); in [4], 126% (inactive). In addition, the percent response of DMSO control in test [3] is 97.7% (inactive). In addition, in test [5], the GFP response, % of DMSO is 105% (inactive). The molecule also displayed a double positive events in test [6] of 63.9%. For the same molecule, the vesicle binding response in [6] was 274% (inactive). Besides, the inhibition in test [7] is -58.2% (inactive); in [11], 3.83% (inactive); in test [15] it was -9% (inactive). Also, the superoxide response (% of plate) in test [8] is 119% (inactive). Further, the aptamer binding inhibition in [9] was -1% (inactive). Also, the response in test [10] is -22.5% (inactive); in test [12] it was 0.47% (inactive). The binding (% of control) in test [13] is 103% (inactive). Also, the efflux inhibition (fraction of control) in test [14] was 0.17 (inactive). Besides, the differentiation response in test [16] was 10.8% (inactive).
